Reference: PubChem BioAssay AID686979 (National Center for Advancing Translational Sciences (NCATS), 2013)
About 50,000 (12%) of roughly 420,000 compounds were called active. Not shown: some 26% with an inconclusive outcome. The call rests on the fitted dose curve; in most records, active means well fitted inhibition curve with a large enough effect; inconclusive means small, poorly fitted or top-dose-only effect; inactive means flat fitted curve, though single readings scatter. The sample as a whole holds a higher share of actives than the screen did.

experiment: qHTS for Inhibitors of human tyrosyl-DNA phosphodiesterase 1 (TDP1): qHTS in cells in presence of CPT; conditions: chicken DT40 Tdp1-/-;hTDP1 cells + 20 nM CPT, ATP luminescence, 48 h; series mostly up to 46.2 µM; activity change, negative = growth inhibition: at the top concentration; further: nearly all actives have a fitted effect of over 55% in size
Outline: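 Cell growth measured by CellTiter-Glo luminescence after a minimum 48 h, 37 C compound exposure with 20 nM CPT in Tdp1-knockout DT40 cells stably expressing hTDP1, seeded 400/well; qHTS titration format.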
On the % scale 0 is the no-effect control and ±100 the full control effect; potency means the concentration at half of the fitted maximal effect.

| SMILES | activity change, negative = growth inhibition | Potency |
| --- | --- | --- |
| COc1ccc(CNC(=O)CCn2cccc2)cc1 | -2.52% (inactive) |  |
| CCOc1ccc(C(=O)Nc2ccc(CN3CCOCC3)cc2)cc1Cl | -16.5% (inactive) |  |
| COc1ccc(C2/C(=C(/O)c3ccc(OC(C)C)cc3)C(=O)C(=O)N2CCCN2CCOCC2)cc1 (stereo not drawn) | -2.53% (inactive) |  |
| C/C=C/c1ccc(OCC(=O)OCC(=O)Nc2c(C)nn(-c3ccccc3)c2C)c(OC)c1 | -0.721% (inactive) |  |
| COc1ccc2c(C)cc(SCC(=O)NCC3CCCO3)nc2c1 (stereo not drawn) | -26% (inactive) |  |
| COc1cccc(/C=C/c2ccc3ccccc3n2)c1OC(C)=O | -23.5% (inactive) |  |
| CCOC(=O)c1oc2c(CN3CCN(C)CC3)c(O)ccc2c(=O)c1-c1ccc(Br)cc1 | -8.28% (inactive) |  |
| CC(C)Cc1nnc(N)s1 | -3.67% (inactive) |  |
| C#CCOc1ccc(/C=C2/C(=O)NN(c3ccccc3)C2=O)cc1OC | -2.2% (inactive) |  |
| CCOC(=O)c1ccc(N2C(=O)CC(Sc3nc(O)c(CC)c(=O)[nH]3)C2=O)cc1 (stereo not drawn) | 1.86% (inactive) |  |
| COC(=O)/C(=C1\Oc2ccc(C(C)(C)C)cc2S1)C(F)(F)F |  | inactive |
| CCOC(=O)c1c(NC(=O)CSc2nnc(C)c(=O)[nH]2)sc2c1CCC2 | -7.67% (inactive) |  |
| Cc1cc(C)cc(NC(=O)NC2CCCCCCC2)c1 | -26% (inactive) |  |
| Cc1ccc2sc(NNC(=O)c3ccc4c(c3)OCCO4)nc2c1C | -14.2% (inactive) |  |
| CCC(C)C1(C2CCCC2)NC(=O)NC1=O (stereo not drawn) | -0.666% (inactive) |  |
| Cc1cc(=O)n2nc(N3CCC(C(=O)Nc4c(F)c(F)c(F)c(F)c4F)CC3)sc2n1 | 5.78% (inactive) |  |
| CCCCOc1ccc(NC(=O)c2cc3c(n(-c4ccc(Cl)cc4)c2=O)CCCC3=O)cc1 | -1.03% (inactive) |  |
| O=C(CCc1ccccc1Cl)Nc1ccc(S(=O)(=O)Nc2nccs2)cc1 | 5.1% (inactive) |  |
| CN(C)c1cccc(C(=O)N2CCC(n3nccc3NC(=O)C3CCOC3)CC2)c1 (stereo not drawn) | 5.19% (inactive) |  |
| COc1ccc(/C=N/S(=O)(=O)c2ccccc2)cc1OC | 4.71% (inactive) |  |
| CCN(CC)S(=O)(=O)c1ccc(C(=O)N2CCN(C3=NS(=O)(=O)c4ccccc43)CC2)cc1 | -16.6% (inactive) |  |
| COC(=O)c1ccc(COC(=O)c2cnc(Cl)c(Cl)c2)cc1 | 4.07% (inactive) |  |

| SMILES | activity change, negative = growth inhibition | Potency |
| --- | --- | --- |
| O=C(CCCCCN1C(=O)c2cccc3cccc(c23)C1=O)NCc1ccco1 | 10.3% (inactive) |  |
| CCOc1ccc(N(CC)S(=O)(=O)N2CCCC(C(=O)NCc3ccc(SC)cc3)C2)cc1 (stereo not drawn) |  | 23.1 µM (active) |
| NS(=O)(=O)c1ccc(NC(=O)COC(=O)c2c3c(nc4ccccc24)/C(=C\c2ccc4c(c2)OCO4)CCC3)cc1 |  | 18.4 µM (active) |
| CCc1cc2c(NC(Cc3ccccc3)C(=O)O)ncnc2s1 (stereo not drawn) | -3.93% (inactive) |  |
| CC1=C/C(=N\OS(=O)(=O)c2ccccc2)C=CC1=O |  | 0.631 µM (active) |
| COc1ccc(OC)c(-n2cc3c(=O)n(C)c(=O)n(C)c3c2)c1 |  | 16.4 µM (active) |
| COc1cc(OC)cc(-c2sc3ccc(OC)cc3c2-c2ccc3cc[nH]c3c2)c1 | 2.8% (inactive) |  |
| O=C(CN1CCCC1)N1CCN(c2ccccc2)CC1 | -10.3% (inactive) |  |
| Cc1cccc(OCC(=O)NCCCNC(=O)c2ccccn2)c1 | 12.5% (inactive) |  |
| CC(Oc1cccc(Cl)c1)C(=O)Nc1ccc(S(=O)(=O)Nc2ncccn2)cc1 (stereo not drawn) | -22.1% (inactive) |  |
| O=C(CCN1CCCCC1)Nc1ccc(F)c(F)c1 | 1.1% (inactive) |  |
| COCCOC1CCN(C(=O)c2ccc(OC)c(OC3CCN(C(C)C)CC3)c2)CC1 | -4.72% (inactive) |  |
| COc1cc(C(=O)NCC(=O)N2CC=C(c3ccccc3)CC2)cc(OC)c1OC |  | 16.4 µM (active) |
| COc1cccc(NC(=S)N(Cc2ccc(C)cc2)Cc2ccccn2)c1 | -11.2% (inactive) |  |
| CCOC(=O)C1(CCOC)CCN(Cc2cc3ccccc3s2)CC1 |  | 18.4 µM (active) |
| CCC(Oc1ccccc1C)C(=O)Nc1ccc(S(=O)(=O)Nc2cc(C)on2)cc1 (stereo not drawn) | 7.59% (inactive) |  |
| CC(=O)Nc1ccc(Oc2ccc3c(c2)C(=O)NC3=O)cc1 | 25.5% (inactive) |  |
| C[C@@H]1CN([C@@H](C)CO)C(=O)c2cc(Br)cnc2O[C@@H]1CN(C)C(=O)C1CCCCC1 | -6.47% (inactive) |  |
| COc1ccc(-c2nc(SCC(=O)N3CCOCC3)n[nH]2)cc1 | -6.79% (inactive) |  |
| CC(C)c1nc(CNC(=O)CC2C(=O)NCCN2Cc2cccc(F)c2F)cs1 (stereo not drawn) | -8.63% (inactive) |  |
| Cc1oc2ncn(CC(C)C)c(=O)c2c1C(=O)N1CCN(c2ccccc2F)CC1 | 3.61% (inactive) |  |
| COCCNc1cc(NCCOC)c([N+](=O)[O-])cc1[N+](=O)[O-] | 11.4% (inactive) |  |

| SMILES | activity change, negative = growth inhibition | Potency |
| --- | --- | --- |
| COc1cccc(NC(=O)CSc2nnc(Cc3ccc(OC)c(OC)c3)o2)c1 | 0.397% (inactive) |  |
| CCc1ccc(NC(=O)CCNS(=O)(=O)c2cccs2)cc1 | -1.58% (inactive) |  |
| COc1ccc(CCNC(=O)c2cc3cccc4c3n2CC(C)S4)c(OC)c1OC (stereo not drawn) |  | 20.6 µM (active) |
| CC(C)C[C@H](NC(=O)C1CC(=O)N(c2ccc3c(c2)OCCO3)C1)C(=O)NC1CCCC1 (stereo partly drawn) | -1.7% (inactive) |  |
| OCCN1CCN(c2nnc(-c3ccccc3)c3ccccc23)CC1 | -7.45% (inactive) |  |
| CCCNC(=S)N1CCC(NC(=O)C23CC4CC(CC(C4)C2)C3)CC1 | -18.2% (inactive) |  |
| O=C1OCCC1=COCCCCOC=C1CCOC1=O | -10.4% (inactive) |  |
| CCCCCC(=O)Nc1ccc(C(=O)N/N=C/c2ccc([N+](=O)[O-])cc2)cc1 | 2.57% (inactive) |  |
| O=C1CCC/C=C\C[C@@H](CC(=O)N(CCO)Cc2ccccc2)C(=O)NCCO1 | -3.1% (inactive) |  |
| C[C@H](NC(=O)C1CCN(S(=O)(=O)c2ccccc2)CC1)C(=O)NCc1ccccc1 | -11.3% (inactive) |  |
| COc1ccc(N2CCC(CNC(=S)Nc3c(C)cccc3C)C2)cc1 (stereo not drawn) |  | 23.1 µM (active) |
| CCc1ccc(NC(=O)CS(=O)CC(=O)N2CCN(c3ccccc3F)CC2)cc1 (stereo not drawn) | 3.72% (inactive) |  |
| CC(C)OC(=O)c1ccc(COc2ccc3ccc(=O)oc3c2)o1 | 2.4% (inactive) |  |
| Cc1nc(CN(C)C(=O)CC2C(=O)NCCN2Cc2ccc(F)cc2)cs1 (stereo not drawn) | 1.54% (inactive) |  |
| CCCCC(CCCC)c1ccc(C=Nc2ccc(/C=C/c3ccnc4ccccc34)cc2)cc1 |  | 17.8 µM (active) |
| CCOc1ccc2oc(C(=O)N(CC)CC(=O)Nc3ccc(NC(C)=O)cc3)c(C)c2c1 | 0.608% (inactive) |  |
| CCOc1ccc(-c2cc3nc(C4CCN(C(=O)OC(C)(C)C)CC4)c(C(=O)Nc4cccc(CC)c4)cn3n2)cc1 |  | 23.1 µM (active) |
| COc1ccc(NC(=O)CSc2nccn2Cc2ccc3c(c2)OCO3)cc1 | -24% (inactive) |  |
| CC(C)(C)C1C/C(=C/c2ccco2)C(=O)/C(=C/c2ccco2)C1 (stereo not drawn) |  | 23.1 µM (active) |
| Cc1csc(=O)n1CCC(=O)OCC(=O)Nc1ccc(N2CCOCC2)cc1 | 0.597% (inactive) |  |
| CC(Oc1ccc(F)cc1)C(=O)Nc1cc(S(=O)(=O)N2CCOCC2)ccc1N1CCN(C)CC1 (stereo not drawn) | 0.854% (inactive) |  |
| CCN(CC(=O)Nc1cc(Cl)ccc1C)C(=O)CN1C(=O)NC2(CCCC2)C1=O | 6.84% (inactive) |  |

| SMILES | activity change, negative = growth inhibition | Potency |
| --- | --- | --- |
| Cc1cccc(C(=O)N2CCc3cc(CNC(=O)Cc4ccc(F)cc4)ccc32)c1 |  | 16.4 µM (active) |
| COc1ccccc1C(=O)NCC(=O)OCC(=O)NNC(=O)c1ccc(Br)cc1 | 3.59% (inactive) |  |
| c1ccc(CNc2ncncc2-c2cccnc2)cc1 | -1.78% (inactive) |  |
| C=CCNC(=S)N/N=C/c1ccc(OCc2ccccc2)cc1 | -6.93% (inactive) |  |
| CC(C)(C)c1ccc(C(=O)N2CCN(CCNC(=O)C(=O)Nc3ccc(F)cc3)CC2)cc1 |  | 16.4 µM (active) |
| Cc1cccn2c(=O)nc(SCC(=O)NCc3ccccc3Cl)nc12 | -0.21% (inactive) |  |
| Cn1cnnc1Sc1ccc(S(C)(=O)=O)cc1[N+](=O)[O-] | 0.347% (inactive) |  |
| N=C1c2ccccc2-c2ccccc21 | -0.123% (inactive) |  |
| O=C(Nc1ccccc1C(=O)Nc1ccncc1)c1ccc([N+](=O)[O-])cc1 | -1.72% (inactive) |  |
| COCCNC(=O)c1cc(-c2cccc(Cl)c2)on1 | 4.91% (inactive) |  |
| c1ccc(C(=NNc2nc3ccccc3s2)c2ccccn2)cc1 |  | 0.164 µM (active) |
| Cc1cccc(OC(C)C(=O)N2CCc3ccccc3C2)c1 (stereo not drawn) | -13.5% (inactive) |  |
| S=C(c1ccccc1)N1CCCC1 | 11.6% (inactive) |  |
| C[C@]12CC[C@H](O)CC1=CCC1C2CC[C@@]2(C)C1CC[C@@H]2NC(=O)CCC(=O)O (stereo partly drawn) | 3.29% (inactive) |  |
| O=C(c1csnn1)N1CCC2(CC1)CN(c1ncccn1)C2 | 0.98% (inactive) |  |
| O=C(NCCCn1ccnc1)c1cc(Br)c(Br)s1 | 4.77% (inactive) |  |
| CN[C@@H]1[C@H](O[C@H]2[C@H](O[C@H]3[C@H](O)[C@@H](O)[C@H](N=C(N)N)[C@@H](O)[C@@H]3N=C(N)N)O[C@@H](C)[C@]2(O)CO)O[C@@H](CO)[C@H](O)[C@H]1O | 5.85% (inactive) |  |
| Cc1ccc(OC(=O)c2c(C)nn(-c3ccccc3)c2C)cc1 | 4.83% (inactive) |  |
| O=C1c2oc3ccccc3c(=O)c2C(c2cccc(O)c2)N1c1ccccn1 (stereo not drawn) |  | 20.6 µM (active) |
| CC(C)(C)c1ccc(C(CC(=O)O)NS(=O)(=O)Cc2ccccc2)cc1 (stereo not drawn) | -6.35% (inactive) |  |
| Cc1ccc2c(C)c(C(=O)N3CCC(N4CCC(C(=O)NC5CC5)CC4)CC3)oc2c1 | -0.225% (inactive) |  |
| CCOC(=O)C1CCCN(C(=O)c2ccc(CS(=O)(=O)c3ccc(Br)cc3)o2)C1 (stereo not drawn) | -16.8% (inactive) |  |

| SMILES | activity change, negative = growth inhibition | Potency |
| --- | --- | --- |
| CCOC(=O)c1c(C)[nH]c(C)c1C(=O)COC(=O)/C=C/c1cccc([N+](=O)[O-])c1 | -20.3% (inactive) |  |
| CC(C)c1ccc(NC(=O)Cn2nnc(C(=O)NCCc3ccccc3)c2N)cc1 | 9.46% (inactive) |  |
| C=CCn1c(COc2cccc3cccnc23)nnc1SCC(=O)OC | -14.3% (inactive) |  |
| Cc1ccc(CNC(=O)CCc2c(C)nc3c(c(C)nn3-c3ccccc3)c2C)cc1 | -27.9% (inactive) |  |
| CCOC(=O)N1CCN(C(=O)c2cc3c(-c4ccc(Cl)cc4)nn(C)c3s2)CC1 |  | 16.4 µM (active) |
| CCCCc1ccc(S(=O)(=O)NC(=O)C2(C)CCN2C(=O)c2c(C)noc2C)cc1 (stereo not drawn) | -16.1% (inactive) |  |
| CCCCC/C=C\C/C=C\CCCCCCCCCC(=O)O | -5.48% [at 4.12 µM] (inactive) |  |
| CCOC(=O)/C=C/CN(C(=O)OC(C)(C)C)S(=O)(=O)N1CC=CC1 | -2.23% (inactive) |  |
| NN=C(NN=Cc1ccccc1)c1ccccc1 |  | 8.2 µM (active) |
| COc1ccc(N2CCN(C(=O)c3cccs3)CC2)cc1 | -13.7% (inactive) |  |
| O=C(COc1ccc(Br)cc1)OCC(=O)c1ccc[nH]1 |  | inactive |
| O=C(CSc1nnc(-c2ccccn2)n1-c1ccccc1)Nc1ccc2c(c1)OCO2 | 1.97% (inactive) |  |
| Cc1ccsc1C(C(=O)NC1CCCCC1)N(C(=O)Cc1cccs1)C1CC1 (stereo not drawn) |  | 20.6 µM (active) |
| COC(=O)c1ccc(NC(=O)CSc2nnc(CNc3ccc(OC)cc3)n2C)cc1 | 5.11% (inactive) |  |
| CC1(C)O[C@@H]2[C@H](O1)[C@@H](CO)O[C@H]2n1c(N2CCCCC2)nc2c(N)ncnc21 | 3.84% (inactive) |  |
| CCCCCCCC[n+]1cccc(C(=O)N2c3c(nc(N)[nH]c3=O)NC(C)C2C)c1 (stereo not drawn) | 2.22% (inactive) |  |
| COc1ccc(CCNc2nc(-c3ccc(Cl)cc3)cc(C(F)(F)F)n2)cc1OC |  | 23.1 µM (active) |
| Cc1[nH]c2ccccc2c1C(=O)CN1CC(C)CC(C)C1 (stereo not drawn) |  | 11.6 µM (active) |
| O=C(c1ccc(Cl)c(Cl)c1)N1CCCC1 | 3.77% (inactive) |  |
| COc1ccc([N+](=O)[O-])cc1N(CC(O)CN(CC(C)C)CC(C)C)S(=O)(=O)c1ccc(C)cc1 (stereo not drawn) |  | 25.9 µM (active) |
